Data on six molecules can be found in PubChem BioAssay.

Assay [1] can be described thus: reduced mouse 2C T cell binding to pMHC/ICAM-1 vesicles – MLPCN validation set, flow cytometry, LFA-1/ICAM-1 modulator project, pilot screen (AID 2523;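 active = response below a set limit, under 55% cells CD8-positive and vesicle-bound, and CD8 cells' 90th-percentile brightness under 279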;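 as to vesicle binding response: mean PE anti-B7-1 fluorescence of CD8+ cells relative to row control; 100% = QL9-loaded vesicles with DMSO vehicle in the same plate row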). The conditions noted are these: 2C mouse CD8+ T cells, at 7 µM, stronger effect = lower value; double positive events: measured here: CD8+/vesicle+ event percentage. In general terms: A flow cytometer gives signals particle by particle.

For assay [2], the target named is Integrin beta-1 (Homo sapiens) + Integrin alpha-4 (Homo sapiens) (UniProt P13612+P05556). The assay can be described thus: alpha4beta1 integrin LIBS antibody binding reduction – U937 cells, HUTS-21 mAb, flow cytometry, validation set, VLA-4 allosteric modulator project, pilot screen (AID 2674;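 active = inhibition above 50%, about 3 SD of the validation set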;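 also: antibody binding induced by the VLA-4 ligand LDV present at three times its Kd; 0% = LDV ligand with antibody and no compound and 100% = antibody without LDV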). The conditions noted are these: HUTS-21 LIBS mAb binding, at 6.7 µM, stronger effect = higher value, binding induced by LDV ligand.

The nature of assay [3]: calorie-restriction mimetic ROS inhibitors, yeast – validation compound set, pilot screen (AID 2706;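 active = superoxide response below 65% of plate, a cut near 3 SD across the whole screen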;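 also: yeast exposed to compound for one week at 30 degrees C before staining; 100% = mean of all compound wells on the same plate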). The conditions noted are these: S. cerevisiae aging, superoxide DHE fluorescence; at 10 µM, stronger effect = lower value.
Assay [4] concerns the target Beta-adrenergic receptor kinase 1 (Homo sapiens) (UniProt P25098). The experiment in a line: GRK2 binders displacing RNA aptamer, biochemical, validation, human GRK2, bead flow cytometry (AID 488806;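 active = aptamer binding inhibition above 30%, about 3 SD of noise from non-fluorescent compounds; inactive = inhibition at or below 30%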). As to conditions: bead-bound GRK2, FAM-aptamer displacement, at 10 µM, stronger effect = higher value.
Assay [5] has as its target Beta-2 adrenergic receptor (Homo sapiens) (UniProt P07550). The assay can be described thus: agonist-induced loss of surface beta2AR – cell-based, FAP fluorogen, flow cytometry, validation set, pilot screen (AID 504459;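 active = percent response above 42, roughly 3 SD of non-fluorescent test compounds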;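 also: agonist-driven loss of surface beta2AR via internalization measured by FAP dye flow cytometry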). As to conditions: Am2.2-beta2AR cells, at 10 µM, stronger effect = higher value.
The target in assay [6] is AP-2 complex subunit beta (Homo sapiens) (UniProt P63010). The experiment in a line: beta-arrestin/AP2 interaction blockers – biochemical, validation set, GST-AP2 beads, flow cytometry, pilot screen (AID 504541;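 active = inhibition above 54%, about 3 SD of non-fluorescent compounds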;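 also: AP2 carries R879A mutation and is captured from E. coli lysate; bead-bound FITC arrestin peptide fluorescence measuring arrestin peptide binding to AP2; 0% = DMSO wells and 100% = excess unlabeled arrestin peptide control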). As to conditions: FITC arrestin peptide, at 10 µM, stronger effect = higher value, AP2 beta2 appendage fragment, R879A mutant.
Assay [7] is described as follows: cytosolic pH regulators acting via V-ATPase – S. cerevisiae, pHLuorin, HTS validation (AID 504600; in the data active = response above about 15%;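 also: plate controls were DMSO for no effect and reference compound for full effect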). The conditions noted are these: V-ATPase proton transport, at 10 µM, stronger effect = higher value.
Assay [8] deals with anti-desmoglein-3 scFv antibody binding to human DSG3. The experiment in a line: blockers of pathogenic pemphigus antibody–desmoglein-3 binding – biochemical, validation compound set, bead-based, flow cytometry, pilot screen (AID 588368).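 Also: signal is the median channel fluorescence of bead-bound GFP antibody.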 As to conditions: Protein G beads, DSG3-Fc, scFv-GFP binding, at 10 µM, stronger effect = lower value.
Assay [9] is described as follows: Nile Red efflux blockade in pump-expressing yeast – validation compound set, multiplex, phenotypic, pilot screen (AID 588506;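 active = efflux inhibition above 0.42, the validation set average plus 4 SD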;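 also: Nile Red retained in cells so higher fluorescence means more efflux inhibition; 0 = negative control wells and 1 = enniatin B 25 µM full block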). As to conditions: S. cerevisiae pump-expressing triplex, Nile Red efflux flow cytometry; at 10 µM; stronger effect = higher value; the pumps come from Candida albicans.
Assay [10] addresses ATP-binding cassette sub-family B member 6 (Homo sapiens) (UniProt Q9NP58). The assay can be described thus: blockers of ABCB6-driven porphyrin uptake – K562-ABCB6 cells, flow cytometry, validation set, pilot screen (AID 588550;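 active = inhibition above the screen-wide mean plus 3 SD, about 51%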;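 also: 0% = DMSO wells and 100% = benzethonium chloride 70 µM positive control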). The conditions noted are these: K562-ABCB6 porphyrin accumulation, 1 h, at 10 µM, stronger effect = higher value.
Assay [11] can be described thus: AML differentiation inducers, ER-HoxA9 marrow cells – cell-based, GFP/MAC1 double positive, flow cytometry, validation set, primary screen (AID 588685;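 active = differentiation response of at least 50%, scaled between solvent and reference control, from cells with both markers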;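 also: compound exposure lasts four days before antibody staining and flow analysis; 0% = DMSO wells and 100% = 5 µM fulvestrant positive control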). The conditions noted are these: stronger effect = higher value, normalized: vehicle 0, fulvestrant 100.

As usually defined, the inhibition is the relative decrease from the control value, in per cent.

Calls of active or inactive are those of the source.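 The calls were made as follows, unless noted: active = binding below the plate cutoff, the plate median minus 3 SD, with a reading above zero; inconclusive = below the plate cutoff but reading exactly zero; inactive = the rest.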

Integrin beta-1 (Homo sapiens) + Integrin alpha-4 (Homo sapiens), sequence (P05556 whole entry, looked up): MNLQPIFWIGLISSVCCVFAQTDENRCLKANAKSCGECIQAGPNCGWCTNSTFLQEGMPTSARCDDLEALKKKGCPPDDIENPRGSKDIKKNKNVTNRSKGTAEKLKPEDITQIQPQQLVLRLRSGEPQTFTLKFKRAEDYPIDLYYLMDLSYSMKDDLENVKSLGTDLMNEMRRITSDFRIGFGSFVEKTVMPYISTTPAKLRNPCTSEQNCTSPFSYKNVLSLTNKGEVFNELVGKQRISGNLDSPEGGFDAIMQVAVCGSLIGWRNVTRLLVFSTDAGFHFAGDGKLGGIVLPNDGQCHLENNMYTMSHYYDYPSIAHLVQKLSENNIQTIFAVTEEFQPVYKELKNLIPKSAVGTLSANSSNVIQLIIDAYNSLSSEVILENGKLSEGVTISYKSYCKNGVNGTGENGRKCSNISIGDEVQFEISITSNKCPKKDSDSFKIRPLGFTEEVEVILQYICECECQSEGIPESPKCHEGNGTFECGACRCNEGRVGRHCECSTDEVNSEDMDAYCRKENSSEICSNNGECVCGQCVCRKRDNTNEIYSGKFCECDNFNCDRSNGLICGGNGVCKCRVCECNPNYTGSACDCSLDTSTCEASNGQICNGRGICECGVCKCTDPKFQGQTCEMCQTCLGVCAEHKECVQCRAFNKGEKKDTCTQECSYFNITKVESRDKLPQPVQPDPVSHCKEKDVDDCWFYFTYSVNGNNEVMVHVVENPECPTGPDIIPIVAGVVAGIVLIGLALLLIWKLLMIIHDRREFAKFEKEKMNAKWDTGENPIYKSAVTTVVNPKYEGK
Integrin beta-1 (Homo sapiens) + Integrin alpha-4 (Homo sapiens), sequence (P13612 whole entry, looked up): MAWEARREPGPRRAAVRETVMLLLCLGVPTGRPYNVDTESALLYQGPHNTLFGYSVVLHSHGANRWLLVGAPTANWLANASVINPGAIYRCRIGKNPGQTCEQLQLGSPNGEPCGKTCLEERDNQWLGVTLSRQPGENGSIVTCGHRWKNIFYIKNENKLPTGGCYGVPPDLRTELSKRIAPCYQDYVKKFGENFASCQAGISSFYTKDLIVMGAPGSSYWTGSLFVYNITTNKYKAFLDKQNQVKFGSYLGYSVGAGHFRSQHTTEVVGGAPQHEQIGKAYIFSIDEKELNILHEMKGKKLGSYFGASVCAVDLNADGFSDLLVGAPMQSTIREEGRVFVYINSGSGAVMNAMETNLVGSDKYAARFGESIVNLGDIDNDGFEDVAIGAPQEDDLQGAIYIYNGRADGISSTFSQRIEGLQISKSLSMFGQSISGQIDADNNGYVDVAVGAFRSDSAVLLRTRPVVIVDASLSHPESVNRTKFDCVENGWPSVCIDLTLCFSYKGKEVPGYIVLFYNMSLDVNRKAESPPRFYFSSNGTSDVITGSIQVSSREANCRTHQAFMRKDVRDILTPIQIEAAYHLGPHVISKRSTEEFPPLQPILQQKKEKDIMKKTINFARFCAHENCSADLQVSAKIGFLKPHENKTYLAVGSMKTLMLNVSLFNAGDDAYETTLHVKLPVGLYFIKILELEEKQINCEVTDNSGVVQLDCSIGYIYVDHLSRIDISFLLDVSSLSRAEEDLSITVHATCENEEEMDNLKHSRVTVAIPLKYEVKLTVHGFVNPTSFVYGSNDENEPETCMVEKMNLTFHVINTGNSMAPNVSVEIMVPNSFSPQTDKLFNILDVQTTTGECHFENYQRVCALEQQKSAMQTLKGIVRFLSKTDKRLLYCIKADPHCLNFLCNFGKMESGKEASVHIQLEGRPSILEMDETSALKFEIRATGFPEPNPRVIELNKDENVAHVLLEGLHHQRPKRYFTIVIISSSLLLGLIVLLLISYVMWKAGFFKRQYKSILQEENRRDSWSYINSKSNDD
Beta-2 adrenergic receptor (Homo sapiens), sequence (P07550 whole entry, looked up): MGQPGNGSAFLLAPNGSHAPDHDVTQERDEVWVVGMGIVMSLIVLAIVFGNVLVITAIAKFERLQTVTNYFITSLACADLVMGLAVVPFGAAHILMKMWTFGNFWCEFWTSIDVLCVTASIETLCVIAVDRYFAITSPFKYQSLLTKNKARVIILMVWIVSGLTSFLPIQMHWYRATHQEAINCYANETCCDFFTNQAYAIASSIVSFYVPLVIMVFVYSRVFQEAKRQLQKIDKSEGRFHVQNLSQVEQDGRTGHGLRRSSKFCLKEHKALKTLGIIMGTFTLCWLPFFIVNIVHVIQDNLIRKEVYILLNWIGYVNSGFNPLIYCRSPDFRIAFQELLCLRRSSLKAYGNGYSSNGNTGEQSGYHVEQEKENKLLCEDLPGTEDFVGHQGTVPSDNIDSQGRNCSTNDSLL
ATP-binding cassette sub-family B member 6 (Homo sapiens), sequence (Q9NP58 whole entry, looked up): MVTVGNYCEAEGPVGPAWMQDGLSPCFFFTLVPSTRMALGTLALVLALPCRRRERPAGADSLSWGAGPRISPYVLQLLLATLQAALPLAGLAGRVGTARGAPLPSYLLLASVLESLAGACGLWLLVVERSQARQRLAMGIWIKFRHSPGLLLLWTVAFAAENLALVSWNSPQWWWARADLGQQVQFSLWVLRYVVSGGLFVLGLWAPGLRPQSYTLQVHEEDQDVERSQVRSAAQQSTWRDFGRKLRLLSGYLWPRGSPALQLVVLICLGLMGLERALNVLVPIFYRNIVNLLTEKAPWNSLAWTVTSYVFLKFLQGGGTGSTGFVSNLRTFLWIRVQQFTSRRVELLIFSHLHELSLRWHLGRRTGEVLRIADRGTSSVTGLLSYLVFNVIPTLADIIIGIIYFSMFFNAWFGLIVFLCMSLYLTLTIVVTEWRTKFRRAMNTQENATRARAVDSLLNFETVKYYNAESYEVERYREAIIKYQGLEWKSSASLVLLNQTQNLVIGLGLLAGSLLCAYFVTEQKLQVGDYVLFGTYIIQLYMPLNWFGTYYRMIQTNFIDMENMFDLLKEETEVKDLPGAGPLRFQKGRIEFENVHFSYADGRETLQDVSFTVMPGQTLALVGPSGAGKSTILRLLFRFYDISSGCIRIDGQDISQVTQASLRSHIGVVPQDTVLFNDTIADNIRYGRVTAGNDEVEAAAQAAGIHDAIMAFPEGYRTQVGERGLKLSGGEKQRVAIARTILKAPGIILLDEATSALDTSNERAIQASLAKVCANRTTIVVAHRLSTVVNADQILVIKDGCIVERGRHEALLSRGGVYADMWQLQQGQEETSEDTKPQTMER
Beta-adrenergic receptor kinase 1 (Homo sapiens), sequence (P25098 whole entry, looked up): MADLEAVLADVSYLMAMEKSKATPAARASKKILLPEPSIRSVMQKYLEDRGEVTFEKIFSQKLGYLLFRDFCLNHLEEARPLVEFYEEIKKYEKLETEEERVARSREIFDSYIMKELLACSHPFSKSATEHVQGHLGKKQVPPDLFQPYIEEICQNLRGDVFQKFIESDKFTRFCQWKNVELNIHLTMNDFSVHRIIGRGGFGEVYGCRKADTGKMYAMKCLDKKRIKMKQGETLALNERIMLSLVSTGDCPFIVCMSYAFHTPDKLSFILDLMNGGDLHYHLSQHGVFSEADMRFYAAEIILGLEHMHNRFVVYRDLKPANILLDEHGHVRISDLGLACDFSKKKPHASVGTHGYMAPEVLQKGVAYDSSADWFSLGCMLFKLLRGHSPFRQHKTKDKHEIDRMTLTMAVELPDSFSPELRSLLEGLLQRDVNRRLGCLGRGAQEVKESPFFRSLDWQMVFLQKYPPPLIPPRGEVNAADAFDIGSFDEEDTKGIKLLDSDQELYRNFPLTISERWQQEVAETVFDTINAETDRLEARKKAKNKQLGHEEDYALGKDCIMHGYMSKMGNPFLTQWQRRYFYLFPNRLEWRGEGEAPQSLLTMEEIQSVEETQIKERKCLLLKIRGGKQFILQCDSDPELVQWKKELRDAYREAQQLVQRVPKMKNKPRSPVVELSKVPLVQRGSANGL
AP-2 complex subunit beta (Homo sapiens), sequence (P63010 whole entry, looked up, the tested form may be a part, one chain of several): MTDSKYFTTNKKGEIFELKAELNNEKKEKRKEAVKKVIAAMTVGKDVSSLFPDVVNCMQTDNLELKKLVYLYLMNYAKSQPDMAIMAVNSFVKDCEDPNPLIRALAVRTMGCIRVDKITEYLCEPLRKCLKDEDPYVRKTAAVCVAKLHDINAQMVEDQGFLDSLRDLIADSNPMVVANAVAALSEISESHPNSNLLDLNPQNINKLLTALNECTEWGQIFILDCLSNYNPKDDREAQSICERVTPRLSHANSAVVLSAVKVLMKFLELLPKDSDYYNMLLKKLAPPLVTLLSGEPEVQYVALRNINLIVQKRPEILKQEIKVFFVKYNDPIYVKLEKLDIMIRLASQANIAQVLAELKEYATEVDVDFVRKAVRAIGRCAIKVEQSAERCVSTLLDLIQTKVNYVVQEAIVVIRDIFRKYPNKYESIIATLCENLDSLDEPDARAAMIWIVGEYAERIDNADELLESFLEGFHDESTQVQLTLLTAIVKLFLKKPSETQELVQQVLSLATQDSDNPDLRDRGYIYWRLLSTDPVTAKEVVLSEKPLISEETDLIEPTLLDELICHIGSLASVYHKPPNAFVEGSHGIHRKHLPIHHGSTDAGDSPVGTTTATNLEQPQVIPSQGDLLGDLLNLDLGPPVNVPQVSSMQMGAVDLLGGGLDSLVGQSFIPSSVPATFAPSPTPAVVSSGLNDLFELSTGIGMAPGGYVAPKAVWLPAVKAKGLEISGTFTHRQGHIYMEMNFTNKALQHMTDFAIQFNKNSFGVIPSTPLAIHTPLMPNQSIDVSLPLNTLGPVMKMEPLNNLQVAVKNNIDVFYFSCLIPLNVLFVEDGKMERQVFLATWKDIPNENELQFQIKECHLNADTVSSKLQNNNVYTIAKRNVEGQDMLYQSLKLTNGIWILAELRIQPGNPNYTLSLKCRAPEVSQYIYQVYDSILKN

As for `COc1ccc(-c2cc(=O)oc3c(C)c(O)c(CN(C)C)cc23)cc1`, the double positive events in assay [1] stood at 66%. The vesicle binding response in assay [1] is 183% (inactive). In addition, the results for the inhibition in assay [2], in [6] and in assay [10] were 9.63% (inactive), 2.69% (inactive) and 0% (inactive), respectively. In addition, the superoxide response (% of plate) in [3] was 96.8% (inactive). The aptamer binding inhibition in assay [4] was 1% (inactive). The values for the response in [5] and in assay [7] were -14.6% (inactive) and 5.58% (inactive), respectively. The binding (% of control) in [8] was 98.3% (inactive). Moreover, the efflux inhibition (fraction of control) in assay [9] is 0.42 (inactive). In addition, in assay [11], the differentiation response was 2.74% (inactive).
Consider `COc1cc(OC)c(C(=O)CCCN2CCCC2)c(OC)c1`, for which the double positive events in [1] was 65.4%. Further, the vesicle binding response in [1] is 214% (inactive). In addition, the inhibition is -3.24% (inactive) in assay [2], 1.36% (inactive) in assay [6] and 10% (inactive) in assay [10]. For the same molecule, the superoxide response (% of plate) in [3] is 97.6% (inactive). Besides, the aptamer binding inhibition in assay [4] was 4% (inactive). In addition, the results for the response in assay [5] and in assay [7] were -11.1% (inactive) and 1.8% (inactive), respectively. For the same molecule, the binding (% of control) in assay [8] was 109% (inactive). For the same molecule, the efflux inhibition (fraction of control) in [9] is 0.19 (inactive). Besides, the differentiation response in assay [11] is -8.19% (inactive).
For the molecule `CCc1ccc(/C=C2\SC(=S)N(CCC(=O)N3CCN(C)CC3)C2=O)cc1`, the double positive events in assay [1] was 56.3%. The vesicle binding response in assay [1] is 275% (inactive). The inhibition in [2] is -16.8% (inactive); in assay [6] it was -7.8% (inactive); in assay [10], 2% (inactive). Further, the superoxide response (% of plate) in assay [3] was 90.8% (inactive). Further, the aptamer binding inhibition in [4] was -1% (inactive). Further, the response was 39.6% (inactive) in [5] and -6.7% (inactive) in assay [7]. Further, the binding (% of control) in assay [8] was 101% (inactive). For the same molecule, the efflux inhibition (fraction of control) in assay [9] is 0.3 (inactive). The differentiation response in [11] is 10.4% (inactive).
`OC(COCc1ccccc1)CN1CCN(Cc2ccc3c(c2)OCO3)CC1` (configuration not stated): the double positive events in [1] came to 59.4%. In assay [1], the vesicle binding response is 189% (inactive). Besides, the inhibition in [2] was 7.76% (inactive); in [6], -4.35% (inactive); in assay [10] it was 4% (inactive). Further, the superoxide response (% of plate) in [3] was 110% (inactive). In assay [4], the aptamer binding inhibition was 2% (inactive). In addition, the response in assay [5] was 4.46% (inactive); in assay [7], 4.61% (inactive). Also, the binding (% of control) in assay [8] is 97.8% (inactive). In [9], the efflux inhibition (fraction of control) is -0.21 (inactive). Also, in [11], the differentiation response is 8.8% (inactive).
In assay [1], `CCn1c2ccccc2c2cc(CC(N)=O)ccc21` returned a double positive events of 60.8%. The vesicle binding response in assay [1] was 153% (inactive). For the same molecule, the inhibition in assay [2] is 20.2% (inactive); in assay [6], 1.51% (inactive); in assay [10], 5% (inactive). Besides, in assay [3], the superoxide response (% of plate) is 92.7% (inactive). In assay [4], the aptamer binding inhibition is -1% (inactive). For the same molecule, the response in [5] is -19.5% (inactive); in assay [7], -10.1% (inactive). Further, the binding (% of control) in assay [8] was 103% (inactive). For the same molecule, the efflux inhibition (fraction of control) in assay [9] is 0.04 (inactive). Also, in assay [11], the differentiation response is -0.06% (inactive).
In assay [1], `COc1ccc(C(=O)/C=C2/c3ccccc3CC(C)(C)N2C)cc1` came in with a double positive events of 59.8%. Moreover, in assay [1], the vesicle binding response was 124% (inactive). Moreover, the inhibition in [2] is 2.93% (inactive); in assay [6], -8.96% (inactive); in assay [10], 7% (inactive). Besides, the superoxide response (% of plate) in assay [3] is 99% (inactive). Moreover, the aptamer binding inhibition in [4] is 3% (inactive). In addition, the response is 23.7% (inactive) in assay [5] and -3.68% (inactive) in assay [7]. In assay [8], the binding (% of control) was 98.3% (inactive). Moreover, in assay [9], the efflux inhibition (fraction of control) is -0.25 (inactive). Besides, the differentiation response in assay [11] was -7.5% (inactive).
